# Data from PubChem BioAssay (Tox21).
# Where “and” joins values, the source holds several entries; their conditions need not be identical. Equal entries are not always repeated. Inconclusive results are not listed. Entries that show only a call come without a potency. Calls of active or inactive are those of the source. Unless noted, calls follow the shape of the dose curve; as a rule, active = well fitted curve in the direction sought with a large enough effect in the repeat runs; inconclusive = weak or mixed curves; inactive = no such curve, though single readings can be large; an effect the other way counts as inactive or inconclusive.
# Experiments:
# [1] = qHTS assay to identify small molecule antagonists of the glucocorticoid receptor (GR) signaling pathway - cell viability counter screen (AID 720693); also: nearly all actives have a fitted effect of over 55% in size; also: potency is read from the fitted curve at half-maximal effect
# [2] = qHTS assay to identify small molecule antagonists of the androgen receptor (AR) signaling pathway using the MDA cell line - cell viability counter screen (AID 743041; also: nearly all actives have a fitted effect of over 45% in size; also: potency is read from the fitted curve at half-maximal effect)
# Procedure, shortened: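 qHTS viability read-out; MDA-kb2 AR-luc; R1881-stimulated; 16 h exposure at 37C, 0% CO2; CellTiter-Fluor, 30 min; fluorescence intensity.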
# [3] = qHTS assay to identify small molecule antagonists of the thyroid receptor (TR) signaling pathway - cell viability counter screen (AID 743064); also: nearly all actives have a fitted effect of over 50% in size; also: potency is read from the fitted curve at half-maximal effect
# Procedure, shortened: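 Fluorescence from CellTiter-Fluor, added after 23.5 h exposure at 37 °C, reported viability of GH3.TRE-Luc cells co-treated with compound and 1 nM T3. Measured in the same wells as the luciferase TR readout.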
# [4] = qHTS assay to identify small molecule antagonists of the thyroid receptor (TR) signaling pathway (AID 743065); also: nearly all actives have a fitted effect of over 55% in size; also: potency is read from the fitted curve at half-maximal effect
# Procedure, shortened: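 GH3.TRE-Luc rat pituitary cells carrying two TR response elements driving luciferase were plated for 4 h, given compound plus 1 nM T3 (final), and incubated 23.5 h at 37 C. ONE-Glo luminescence measured reporter inhibition; CellTiter-Fluor fluorescence tracked cytotoxicity.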
# [5] = tested on: thyroid hormone receptor (rat, GH3 cells); assay: qHTS assay to identify small molecule agonists of the thyroid receptor (TR) signaling pathway (AID 743066; calls by dose curve; also: potency is read from the fitted curve at half-maximal effect)
# [6] = molecular target: Estrogen receptor (Homo sapiens) (UniProt P03372); assay: qHTS assay to identify small molecule antagonists of the estrogen receptor alpha (ER-alpha) signaling pathway (AID 743069; active = well fitted curve in the direction sought with a large enough effect in the signal ratio in the repeat runs, not every such curve was filed as active; the % refers to the signal ratio)
# Procedure, shortened: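 Screening used a UAS-driven beta-lactamase reporter integrated into HEK293 cells expressing ER-alpha, stimulated with 17beta-estradiol alongside test compounds over 18 hr at 37C; signal came from LiveBLAzer B/G FRET fluorescence.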
# [7] = qHTS assay to identify small molecule antagonists of the estrogen receptor alpha (ER-alpha) signaling pathway - cell viability counter screen (AID 743074; calls by dose curve; also: nearly all actives have a fitted effect of over 45% in size)
# [8] = molecular target: Estrogen receptor (Homo sapiens) (UniProt P03372); assay: qHTS assay to identify small molecule agonists of the estrogen receptor alpha (ER-alpha) signaling pathway (AID 743075; calls by dose curve)
# [9] = molecular target: Estrogen receptor (Homo sapiens) (UniProt P03372); assay: qHTS assay to identify small molecule agonists of the estrogen receptor alpha (ER-alpha) signaling pathway using the BG1 cell line (AID 743079); details: BG1Luc4E2 cells, ERE-luciferase agonist, 22 h; activation: at 70.3 µM (top of the series); also: nearly all actives have a fitted effect of over 20% in size
# [10] = qHTS assay to identify small molecule antagonists of the estrogen receptor alpha (ER-alpha) signaling pathway using the BG1 cell line (AID 743080; calls by dose curve;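 also: BG1 cells stimulated with 17beta-estradiol alongside compound; nearly all actives have a fitted effect of over 25% in size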; also: potency is read from the fitted curve at half-maximal effect); details: BG1Luc4E2 ERE-luciferase antagonist mode, luminescence; activity change, negative = inhibition: at 70.3 µM (top of the series)
# Procedure, shortened: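 Readout is ONE-Glo luminescence, taken 30 min at room temperature after reagent addition, preceded by a CellTiter-Fluor viability read; BG1-Luc-4E2 cells had received compound and 17beta-estradiol for 21.5 h at 37 C.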
# [11] = qHTS assay to identify small molecule antagonists of the estrogen receptor alpha (ER-alpha) signaling pathway using the BG1 cell line - cell viability counter screen (AID 743081);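 also: compound given together with 17beta-estradiol as the ER stimulus; nearly all actives have a fitted effect of over 45% in size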; also: potency is read from the fitted curve at half-maximal effect
# Aromatase (Homo sapiens) = Aromatase (Homo sapiens) (UniProt P11511); assay: qHTS assay to identify aromatase inhibitors (AID 743083); also: nearly all actives have a fitted effect of over 55% in size; also: potency is read from the fitted curve at half-maximal effect
# [12] = qHTS assay to identify aromatase inhibitors - cell viability counter screen (AID 743084);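 also: cells stimulated with testosterone during compound exposure; nearly all actives have a fitted effect of over 55% in size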; also: potency is read from the fitted curve at half-maximal effect
# [13] = qHTS assay for identifying genotoxic compounds that show differential cytotoxicity against isogenic chicken DT40 cell lines with known DNA damage response pathways - Rev3 mutant cell line (AID 743014); also: nearly all actives have a fitted effect of over 55% in size; also: potency is read from the fitted curve at half-maximal effect
# [14] = molecular target: Androgen receptor (Homo sapiens) (UniProt P10275); assay: qHTS assay to identify small molecule antagonists of the androgen receptor (AR) signaling pathway (AID 743035; active = well fitted inhibition curve with a large enough effect in the signal ratio in the repeat runs, not every such curve was filed as active; the % refers to the signal ratio; also: potency is read from the fitted curve at half-maximal effect)
# Procedure, shortened: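 Antagonist mode: AR-bla HEK293 cells co-treated with test compounds and agonist R1881 for 16 h at 37C, 5% CO2. Beta-lactamase activity read as FRET fluorescence after 2 h room-temperature substrate loading.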
# [15] = molecular target: Androgen receptor (Homo sapiens) (UniProt P10275); assay: qHTS assay to identify small molecule agonists of the androgen receptor (AR) signaling pathway using the MDA cell line (AID 743040; also: nearly all actives have a fitted effect of over 20% in size; also: potency is read from the fitted curve at half-maximal effect)
# Procedure, shortened: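 Agonist activity is measured as luciferase luminescence in human MDA-kb2 cells whose MMTV reporter responds to both AR and GR. Compounds in DMSO incubate 16 h at 37C, 0% CO2, and ONE-Glo is read after 30 min.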
# [16] = molecular target: Androgen receptor (Homo sapiens) (UniProt P10275); assay: qHTS assay to identify small molecule antagonists of the androgen receptor (AR) signaling pathway using the MDA cell line (AID 743042; also: nearly all actives have a fitted effect of over 55% in size; also: potency is read from the fitted curve at half-maximal effect)
# Procedure, shortened: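 MDA-kb2 cells (human breast carcinoma, stably carrying an MMTV-luciferase reporter responsive to AR and GR) were plated at 3,000 cells/well and preincubated 5 hr at 37C, then given compound plus R1881 agonist for 16 h. ONE-Glo luminescence was read.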
# [17] = qHTS assay for identifying genotoxic compounds that show differential cytotoxicity against isogenic chicken DT40 cell lines with known DNA damage response pathways - wild type cell line (AID 743012); also: potency is read from the fitted curve at half-maximal effect; nearly all actives have a fitted effect of over 60% in size
# Procedure, shortened: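 Viability by ATP luminescence (CellTiter-Glo, 30 min RT) after 40 h compound treatment at 37 C/5% CO2, using 300 parental DNA repair-proficient DT40 cells per well.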
# [18] = qHTS assay for identifying genotoxic compounds that show differential cytotoxicity against isogenic chicken DT40 cell lines with known DNA damage response pathways - Rad54/Ku70 mutant cell line (AID 743015); also: nearly all actives have a fitted effect of over 60% in size; also: potency is read from the fitted curve at half-maximal effect
# [19] = qHTS assay to identify small molecule antagonists of the androgen receptor (AR) signaling pathway - cell viability counter screen (AID 743033; also: nearly all actives have a fitted effect of over 45% in size; also: potency is read from the fitted curve at half-maximal effect)
# Androgen receptor (Homo sapiens), sequence (P10275 whole entry, looked up): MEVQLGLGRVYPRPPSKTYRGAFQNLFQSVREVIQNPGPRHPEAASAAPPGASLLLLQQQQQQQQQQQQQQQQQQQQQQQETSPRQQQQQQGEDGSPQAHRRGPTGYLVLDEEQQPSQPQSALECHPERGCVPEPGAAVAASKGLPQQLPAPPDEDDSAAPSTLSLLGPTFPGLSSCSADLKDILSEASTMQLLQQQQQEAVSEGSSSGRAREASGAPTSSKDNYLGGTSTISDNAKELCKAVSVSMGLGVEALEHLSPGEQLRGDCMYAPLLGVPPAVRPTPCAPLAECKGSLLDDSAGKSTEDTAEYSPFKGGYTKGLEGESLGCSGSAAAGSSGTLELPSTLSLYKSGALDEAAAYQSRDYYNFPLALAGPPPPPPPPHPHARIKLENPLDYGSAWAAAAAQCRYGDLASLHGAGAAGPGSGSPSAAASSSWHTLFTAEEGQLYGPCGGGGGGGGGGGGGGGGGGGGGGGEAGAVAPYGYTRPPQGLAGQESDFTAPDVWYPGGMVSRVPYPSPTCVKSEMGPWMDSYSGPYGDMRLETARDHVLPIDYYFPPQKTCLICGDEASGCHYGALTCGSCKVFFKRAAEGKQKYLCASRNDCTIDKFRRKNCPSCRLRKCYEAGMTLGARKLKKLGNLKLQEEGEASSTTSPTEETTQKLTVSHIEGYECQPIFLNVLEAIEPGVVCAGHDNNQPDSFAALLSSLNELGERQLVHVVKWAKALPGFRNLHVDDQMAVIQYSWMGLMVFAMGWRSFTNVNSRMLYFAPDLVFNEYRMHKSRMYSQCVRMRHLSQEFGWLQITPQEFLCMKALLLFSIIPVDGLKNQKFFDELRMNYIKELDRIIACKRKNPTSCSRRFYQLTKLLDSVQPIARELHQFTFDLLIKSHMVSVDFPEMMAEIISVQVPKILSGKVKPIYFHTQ
# Aromatase (Homo sapiens), sequence (P11511 whole entry, looked up): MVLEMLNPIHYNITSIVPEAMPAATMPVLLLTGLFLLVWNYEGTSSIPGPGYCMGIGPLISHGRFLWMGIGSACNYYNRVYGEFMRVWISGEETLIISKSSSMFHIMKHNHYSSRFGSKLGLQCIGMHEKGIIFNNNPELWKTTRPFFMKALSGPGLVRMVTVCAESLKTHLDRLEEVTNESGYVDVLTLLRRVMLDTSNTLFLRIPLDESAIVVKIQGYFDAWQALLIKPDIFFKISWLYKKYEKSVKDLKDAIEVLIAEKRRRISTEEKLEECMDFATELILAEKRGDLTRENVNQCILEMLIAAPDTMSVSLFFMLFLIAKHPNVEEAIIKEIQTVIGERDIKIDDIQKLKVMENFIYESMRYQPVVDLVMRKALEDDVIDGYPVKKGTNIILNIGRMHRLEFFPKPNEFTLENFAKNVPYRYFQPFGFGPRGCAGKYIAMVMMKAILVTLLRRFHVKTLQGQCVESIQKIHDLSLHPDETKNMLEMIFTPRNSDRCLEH
# Estrogen receptor (Homo sapiens), sequence (P03372 whole entry, looked up): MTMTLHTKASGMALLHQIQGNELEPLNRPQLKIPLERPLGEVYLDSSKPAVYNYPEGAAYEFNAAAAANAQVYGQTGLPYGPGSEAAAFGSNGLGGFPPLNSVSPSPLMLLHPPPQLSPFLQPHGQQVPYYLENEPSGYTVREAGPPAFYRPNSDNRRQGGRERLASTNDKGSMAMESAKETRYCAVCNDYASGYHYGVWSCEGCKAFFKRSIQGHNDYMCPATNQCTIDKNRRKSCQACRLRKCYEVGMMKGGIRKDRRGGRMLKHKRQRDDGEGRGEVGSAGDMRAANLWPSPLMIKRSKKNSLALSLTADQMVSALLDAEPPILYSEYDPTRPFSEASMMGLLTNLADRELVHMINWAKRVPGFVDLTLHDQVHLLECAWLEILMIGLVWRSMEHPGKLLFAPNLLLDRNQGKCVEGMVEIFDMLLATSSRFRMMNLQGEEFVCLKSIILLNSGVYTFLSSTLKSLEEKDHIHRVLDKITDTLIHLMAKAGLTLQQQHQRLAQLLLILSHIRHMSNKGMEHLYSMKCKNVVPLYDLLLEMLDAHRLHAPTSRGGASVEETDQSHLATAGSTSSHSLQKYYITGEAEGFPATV
smiles,measurement,setting,value
CC1CCCNC1 (stereo not given),Potency,[1],inactive
same,Potency,[2],inactive
same,Potency,[3],inactive
same,Potency,[4],inactive
same,Potency,[5],inactive
same,Potency,[6],inactive
same,Potency,[7],inactive
same,Potency,[8],inactive
same,Potency,[9],inactive
same,Potency,[10],inactive
same,Potency,[11],inactive
same,Potency,Aromatase (Homo sapiens),inactive
same,Potency,[12],inactive
c1ccc(Sc2ccccc2)cc1,Potency,[1],inactive
same,Potency,[13],68.6 µM (active)
same,Potency,[14],inactive
same,Potency,[15],inactive
same,Potency,[2],inactive
same,Potency,[16],inactive
same,Potency,[3],inactive
same,Potency,[4],inactive
same,Potency,[5],inactive
same,Potency,[6],inactive
same,Potency,[7],inactive
same,Potency,[8],inactive
same,Potency,[9],inactive
same,Potency,[10],inactive
same,Potency,[11],inactive
same,Potency,Aromatase (Homo sapiens),inactive
same,Potency,[12],inactive
NC(=O)c1nc(-c2cccc(-c3cc(F)ccc3OCC(F)(F)C(F)(F)F)c2)n[nH]1,Potency,[17],17.2 µM (active)
same,Potency,[13],24.3 µM (active)
same,Potency,[18],13.7 µM (active)
same,Potency,[19],21.9 µM (active)
same,Potency,[14],13.8 µM (active)
same,Potency,[15],inactive
same,Potency,[2],61.1 µM (active)
same,Potency,[16],61.1 µM (active)
same,Potency,[8],inactive
same,Potency,[10],68.6 µM (active)
same,Potency,[11],inactive
same,Potency,Aromatase (Homo sapiens),30.6 µM (active)
same,Potency,[12],43.3 µM (active)
COC(=O)CC(C)CCC=C(C)C (stereo not given),Potency,[1],inactive
same,Potency,[19],inactive
same,Potency,[2],inactive
same,Potency,[3],inactive
same,Potency,[5],inactive
same,Potency,[6],inactive
same,Potency,[7],inactive
same,Potency,[8],inactive
same,Potency,[9],inactive
same,Potency,[10],inactive
same,Potency,[11],inactive
same,Potency,Aromatase (Homo sapiens),inactive
same,Potency,[12],inactive
CCOC(=O)[C@@](C)(N)Cc1ccc(O)c(O)c1,Potency,[1],inactive
same,Potency,[13],inactive
same,Potency,[18],inactive
same,Potency,[2],inactive
same,Potency,[3],inactive
same,Potency,[4],inactive
same,Potency,[5],inactive
same,Potency,[6],inactive
same,Potency,[7],inactive
same,Potency,[8],inactive
same,Potency,[9],inactive
same,Potency,[10],inactive
same,Potency,[11],inactive
same,Potency,Aromatase (Homo sapiens),inactive
same,Potency,[12],inactive
Nc1cc(Cl)c([N+](=O)[O-])cc1O,Potency,[1],inactive
same,Potency,[19],inactive
same,Potency,[3],60.6 µM (active)
same,Potency,[4],inactive
same,Potency,[5],inactive
same,Potency,[6],inactive
same,Potency,[7],inactive
same,Potency,[8],inactive
same,Potency,[9],inactive
same,Potency,[10],inactive
same,Potency,Aromatase (Homo sapiens),inactive
same,Potency,[12],30.4 µM (active)
CCOC(=O)COc1ccc(C)cc1,Potency,[1],inactive
same,Potency,[18],inactive
same,Potency,[19],inactive
same,Potency,[2],inactive
same,Potency,[3],inactive
same,Potency,[6],inactive
same,Potency,[7],inactive
same,Potency,[8],inactive
same,Potency,[9],inactive
same,Potency,[10],inactive
same,Potency,[11],inactive
same,Potency,Aromatase (Homo sapiens),inactive
same,Potency,[12],inactive
C=CC(=O)OCCC#N,Potency,[1],inactive
same,Potency,[13],inactive
same,Potency,[19],inactive
same,Potency,[14],inactive
same,Potency,[15],inactive
same,Potency,[2],inactive
same,Potency,[16],inactive
same,Potency,[4],54.8 µM (active)
same,Potency,[5],inactive
same,Potency,[7],inactive
same,Potency,[11],inactive
CN1[C@@H]2CC[C@H]1CC(OC(=O)C(CO)c1ccccc1)C2 (stereo not given in full),Potency,[1],inactive
same,Potency,[19],inactive
same,Potency,[2],inactive
same,Potency,[3],inactive
same,Potency,[7],inactive
same,Potency,[11],inactive
same,Potency,Aromatase (Homo sapiens),inactive
same,Potency,[12],inactive
CC(=O)Oc1ccc(C2(c3ccc(OC(C)=O)cc3)C(=O)Nc3ccccc32)cc1,Potency,[1],inactive
same,Potency,[13],inactive
same,Potency,[19],inactive
same,Potency,[3],inactive
same,Potency,[5],inactive
same,Potency,[6],inactive
same,Potency,[7],inactive
same,Potency,[8],inactive
same,Potency,[11],841 nM (active) and 1.19 µM (active)
same,Potency,Aromatase (Homo sapiens),inactive
same,Potency,[12],inactive
NCCCC(O)(P(=O)(O)O)P(=O)(O)O,Potency,[1],inactive
same,Potency,[19],inactive
same,Potency,[2],inactive
same,Potency,[3],inactive
same,Potency,[5],inactive
same,Potency,[7],inactive
same,Potency,[11],inactive
same,Potency,[12],inactive
CNCC[C@H](Oc1cccc2ccccc12)c1cccs1,Potency,[1],inactive
same,Potency,[13],9.44 µM (active)
same,Potency,[18],9.44 µM (active)
same,Potency,[2],24.8 µM (active)
same,Potency,[3],7.5 µM (active)
C[C@]12CC[C@H]3C(=CCc4cc(O)ccc43)[C@@H]1CCC2=O,Potency,[1],inactive
same,Potency,[13],54.5 µM (active)
same,Potency,[18],48.6 µM (active)
same,Potency,[15],5.45 µM (active)
same,Potency,[16],27.3 µM (active)
same,Potency,[5],1.54 µM (active)
same,Potency,[7],inactive
same,activation,[9],38% (active)
same,Potency,[11],inactive
same,Potency,Aromatase (Homo sapiens),inactive
same,Potency,[12],inactive
CC(C)(c1cc(Br)c(OCCO)c(Br)c1)c1cc(Br)c(OCCO)c(Br)c1,Potency,[1],38 µM (active)
same,Potency,[13],13.4 µM (active)
same,Potency,[18],16.8 µM (active)
same,Potency,[14],17 µM (active)
same,Potency,[15],inactive
same,Potency,[16],42.3 µM (active)
same,Potency,[3],47.5 µM (active)
same,Potency,[5],inactive
same,Potency,[8],inactive
same,Potency,[12],inactive
CCCCCCCCCCCC(=O)N(CC)CC,Potency,[1],inactive
same,Potency,[13],30.6 µM (active)
same,Potency,[19],inactive
same,Potency,[2],inactive
same,Potency,[4],inactive
same,Potency,[5],inactive
same,Potency,[7],inactive
same,Potency,[11],inactive
same,Potency,Aromatase (Homo sapiens),inactive
same,Potency,[12],inactive
